Assay [1] has as its target Paired box protein Pax-6 (Homo sapiens) (UniProt P26367). The experiment in a line: ATG_Pax6_CIS: Attagene CIS-FACTORIAL HepG2 Assay for human Paired Box 6 (PAX6) (AID 2282956). The settings on record: HepG2 CIS-FACTORIAL PAX6 reporter transcription, RNA readout; actives raise or lower the signal. The gist of the method: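 Read-out is reporter transcript level, measured by RT-PCR with fluorescent primer extension and capillary electrophoresis after 24 h dosing of transfected HepG2 cells. Activity in either direction fitted relative to DMSO control.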

A short description of assay [2]: ATG_PXRE_CIS: Attagene CIS-FACTORIAL HepG2 Assay for human Pregnane X Receptor Element (PXRE) (AID 2282957). Conditions: HepG2 Attagene CIS-FACTORIAL PXRE reporter, mRNA; actives raise or lower the signal. In a few lines: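 Endogenous transcription factor activity in HepG2 was gauged through induction of reporter mRNA driven by a cis-regulating promoter element, sampled 24 h post-treatment. Activity was fitted in both directions against DMSO negative control.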

Assay [3] in a line: ATG_RORE_CIS: Attagene CIS-FACTORIAL HepG2 Assay for human RAR-related Orphan Receptor Element (RORE) (AID 2282959). The settings on record: HepG2 Attagene cis-factorial RORE reporter, mRNA; actives raise or lower the signal. The gist of the method: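 Readout: fluorescent reporter mRNA by RT-PCR plus capillary electrophoresis, 24 h after dosing transfected HepG2 cells. Endogenous transcription factor activity on a cis promoter element is measured. Gain or loss of signal fitted against DMSO.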

Assay [4] is described as follows: ATG_Sox_CIS: Attagene CIS-FACTORIAL HepG2 Assay for human SRY-box transcription factor (SOX) (AID 2282960). Conditions: HepG2 Attagene cis-factorial SOX reporter, mRNA; actives raise or lower the signal. In a few lines:
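Read-out: fluorescent RT-PCR products of SOX1-linked reporter transcripts resolved by capillary electrophoresis, fitted bidirectionally against DMSO. Transiently transfected HepG2 cells, 24 h after chemical exposure, endogenous transcription factor activity.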

Assay [5] has as its target Transcription factor Sp1 (Homo sapiens) (UniProt P08047). The experiment in a line: ATG_Sp1_CIS: Attagene CIS-FACTORIAL HepG2 Assay for human Specificity Protein 1 (Sp1) (AID 2282961). Conditions: HepG2 Sp1 cis-reporter transcription, actives raise or lower the signal. In a few lines: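 Read-out: fluorescence of 6-FAM-labeled, HpaI-digested RT-PCR products separated by capillary electrophoresis. HepG2 cells carried transfected cis-element reporter units and were exposed to chemicals for 24 h; gain or loss of signal fitted relative to DMSO.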

The nature of assay [6]: ATG_SREBP_CIS: Attagene CIS-FACTORIAL HepG2 Assay for human Sterol Regulatory Element Binding (SREBP) (AID 2282962). Conditions: HepG2 Attagene cis-factorial SREBP reporter, mRNA; actives raise or lower the signal. In a few lines: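 Endogenous SREBP activity read as cis-element-driven reporter transcript in transiently transfected HepG2, 24 h post-dosing; quantified via RT-PCR plus capillary electrophoresis of fluorescent fragments. Gain or loss of signal fitted relative to DMSO baseline.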

In assay [7] the target is Signal transducer and activator of transcription 3 (Homo sapiens) (UniProt P40763). The experiment in a line: ATG_STAT3_CIS: Attagene CIS-FACTORIAL HepG2 Assay for human Signal Transducer and Activator of Transcription 3 (STAT3) (AID 2282963). The settings on record: HepG2, Attagene cis-factorial STAT3 reporter transcription; actives raise or lower the signal. The gist of the method:
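Cis-factorial format: endogenous transcription factors in HepG2 drive transfected reporter units. After 24 h treatment, reporter RNA was reverse-transcribed, amplified, FAM-labelled and HpaI-digested before CE analysis; activity scored in both directions against DMSO.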

A short description of assay [8]: ATG_TA_CIS: Attagene CIS-FACTORIAL HepG2 Assay for human TA Basal Promoter (AID 2282964). Conditions: HepG2 Attagene CIS-factorial TA basal promoter reporter; actives raise or lower the signal. The gist of the method: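 Multiplexed mRNA reporter assay, HepG2, 24 h. Reporter cDNA amplified, 6-FAM primer-extended, HpaI-cut, CE-sized; DMSO = negative control and baseline.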

Assay [9] in a line: ATG_TCF_b_cat_CIS: Attagene CIS-FACTORIAL HepG2 Assay for human T-Cell-Factor with beta-catenin (TCF/b-cat) (AID 2282965). The settings on record: HepG2 TCF/beta-catenin cis-reporter transcription, actives raise or lower the signal. In a few lines:
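Endogenous transcription factor activity is captured through cis-promoter reporter constructs transiently introduced into human HepG2 liver cells. Induced reporter mRNA is measured after 24 h and fitted bidirectionally relative to DMSO.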

Assay [10] is described as follows: ATG_TAL_CIS: Attagene CIS-FACTORIAL HepG2 Assay for human TAL Basal Promoter (AID 2282966).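 Further: background control endpoint measuring basal TAL promoter reporter mRNA not a specific factor.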 Conditions: HepG2 Attagene cis-factorial TAL promoter reporter; actives raise or lower the signal. The gist of the method:
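Endogenous transcription-factor activity is sensed in HepG2 cells through transfected cis-promoter reporter constructs. After 24 h dosing, reporter transcripts are quantified by RT-PCR and capillary electrophoresis. Gain or loss of signal is fitted relative to DMSO.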

Assay [11] can be described thus: ATG_TGFb_CIS: Attagene CIS-FACTORIAL HepG2 Assay for human Transforming Growth Factor (TGF) (AID 2282967). The settings on record: HepG2 Attagene CIS TGFb reporter, mRNA transcription; actives raise or lower the signal. In a few lines:
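Transcript-level reporter readout: HepG2 transfectants, 24 h exposure, RNA to cDNA, reporter-specific PCR, fluorescent primer extension, capillary sizing against ROX standards. Gain- or loss-of-signal relative to DMSO.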

Assay [12] is described as follows: ATG_VDRE_CIS: Attagene CIS-FACTORIAL HepG2 Assay for human Vitamin D Receptor Element (VDRE) (AID 2282968). The settings on record: HepG2 VDRE cis-reporter transcription, actives raise or lower the signal. The gist of the method:
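Measures endogenous factor activity through cis-element-driven reporter transcripts in transiently transfected HepG2. Cells are treated 24 h; reporter mRNA is quantified by RT-PCR and capillary electrophoresis; fitting is bidirectional.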

The target in assay [13] is Nuclear receptor subfamily 1 group I member 3 (Homo sapiens) (UniProt Q14994). Nature of the assay: ATG_CAR_TRANS: Attagene TRANS-FACTORIAL HepG2 Assay for human Constitutive Androstane Receptor (CAR) (AID 2282969; active means hit-call score of the fitted dose curve at least 0.9, where 1 is the maximum;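 further: activators raise reporter mRNA above DMSO so AC50 marks induction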). The settings on record: HepG2 Attagene TRANS-FACTORIAL CAR reporter. In a few lines:
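Signal is reporter mRNA induction relative to DMSO, measured 24 h after dosing by RT-PCR with fluorescent primer extension and capillary electrophoresis. Human HepG2 liver cells carried transiently transfected chimeric NR-Gal4/GAL4-UAS reporter constructs.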

Assay [14] deals with Estrogen receptor (Homo sapiens) (UniProt P03372). The experiment in a line: ATG_ERa_TRANS: Attagene TRANS-FACTORIAL HepG2 Assay for human Estrogen Receptor alpha (ERa) (AID 2282970; active means hit-call score of the fitted dose curve at least 0.9, where 1 is the maximum). Conditions: HepG2 Attagene TRANS ERa GAL4 reporter, mRNA. In a few lines: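 Transfected HepG2 cells carrying GAL4-UAS-driven reporter units were dosed for 24 hours. Total RNA was reverse-transcribed, reporter sequences PCR-amplified, FAM-labelled, HpaI-digested and resolved by capillary electrophoresis. Increases over DMSO control defined activity.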
Chain of Estrogen receptor (Homo sapiens) (P03372 whole entry, looked up, the tested form may be a part): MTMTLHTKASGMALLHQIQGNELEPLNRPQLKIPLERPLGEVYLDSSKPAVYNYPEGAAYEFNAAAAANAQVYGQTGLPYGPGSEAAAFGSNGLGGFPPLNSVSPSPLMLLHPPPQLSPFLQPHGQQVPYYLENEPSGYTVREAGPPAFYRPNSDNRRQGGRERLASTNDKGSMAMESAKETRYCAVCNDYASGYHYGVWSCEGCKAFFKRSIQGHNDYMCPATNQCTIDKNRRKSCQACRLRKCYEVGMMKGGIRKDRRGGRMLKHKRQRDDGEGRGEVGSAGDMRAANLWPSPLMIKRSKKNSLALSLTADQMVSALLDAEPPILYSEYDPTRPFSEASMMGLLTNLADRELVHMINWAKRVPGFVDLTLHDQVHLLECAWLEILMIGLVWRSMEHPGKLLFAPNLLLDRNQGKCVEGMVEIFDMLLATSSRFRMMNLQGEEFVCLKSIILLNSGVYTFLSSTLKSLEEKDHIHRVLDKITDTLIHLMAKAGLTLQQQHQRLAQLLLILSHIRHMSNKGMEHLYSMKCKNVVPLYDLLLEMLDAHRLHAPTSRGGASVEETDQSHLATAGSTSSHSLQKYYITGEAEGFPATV

The target in assay [15] is X-box-binding protein 1 (Homo sapiens) (UniProt P17861). The experiment in a line: ATG_Xbp1_CIS: Attagene CIS-FACTORIAL HepG2 Assay for human X-box Binding Protein 1 (XBP1) (AID 2282972). The settings on record: HepG2 XBP1 cis-element reporter, Attagene multiplex; actives raise or lower the signal. In a few lines:
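Reporter transcripts were quantified by RT-PCR with fluorescent primer extension and capillary electrophoresis after 24 h chemical exposure. Cells: transiently transfected HepG2 carrying cis-regulated reporter constructs; data fitted bidirectionally relative to DMSO.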

Assay [16] is described as follows: ATG_GAL4_TRANS: Attagene TRANS-FACTORIAL HepG2 Assay for GAL4 (Internal Marker) (AID 2282976; active means hit-call score of the fitted dose curve at least 0.9, where 1 is the maximum). The settings on record: HepG2 Attagene TRANS GAL4 internal marker reporter. The gist of the method:
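Fluorescence from capillary electrophoresis of labelled RT-PCR products quantifies reporter mRNA induction after 24 h dosing of HepG2 cells carrying transfected GAL4-UAS reporter transcription units. Vehicle DMSO serves as baseline.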

Assay [17] concerns the target Estrogen-related receptor gamma (Homo sapiens) (UniProt P62508). Nature of the assay: ATG_ERRg_TRANS: Attagene TRANS-FACTORIAL HepG2 Assay for human Estrogen-Related Receptor gamma (ERRg) (AID 2282977; active means hit-call score of the fitted dose curve at least 0.9, where 1 is the maximum;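 further: hits increase reporter signal over DMSO so potencies reflect activators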). Conditions: HepG2 Attagene TRANS reporter, ERRg transactivation. In a few lines: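 Exogenous NR-Gal4 chimera activity was assessed in HepG2 cells bearing transfected GAL4-UAS reporters. After 24 h dosing, total RNA underwent RT-PCR, fluorescent primer extension and HpaI digestion before capillary electrophoresis, with gain of signal scored against DMSO.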

A short description of assay [18]: ATG_M_19_TRANS: Attagene TRANS-FACTORIAL HepG2 Assay for M19 Transcription Factor (Internal Marker) (AID 2282974; active means hit-call score of the fitted dose curve at least 0.9, where 1 is the maximum). The settings on record: HepG2 Attagene TRANS-FACTORIAL M19 internal marker reporter. In a few lines:
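24 h chemical exposure of transiently transfected HepG2 (MRTU library). RNA → oligo(dT) RT → PCR → 6-FAM labelling → HpaI cut → CE fluorescence. Positive-direction fit vs DMSO baseline; background internal-marker readout.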

The target in assay [19] is Steroid hormone receptor ERR1 (Homo sapiens) (UniProt P11474). The experiment in a line: ATG_ERRa_TRANS: Attagene TRANS-FACTORIAL HepG2 Assay for human Estrogen-Related Receptor alpha (ERRa) (AID 2282971; active means hit-call score of the fitted dose curve at least 0.9, where 1 is the maximum). The settings on record: HepG2 Attagene TRANS reporter, ERRa transactivation. In a few lines:
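HepG2 cells were transiently transfected with multiple GAL4-UAS reporter units, then dosed with compound for 24 h. Total RNA was reverse-transcribed, reporter cDNA PCR-amplified and fluorescently labelled, and fragments resolved by capillary electrophoresis; induction was compared with DMSO.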

Structures are written as SMILES. Records with an inconclusive call do not appear. Active and inactive are the calls of the source. How the source made its calls, unless noted: active means hit-call score of the fitted dose curve at least 0.9, where 1 is the maximum; inactive means score below 0.9.

Chain of Transcription factor Sp1 (Homo sapiens) (P08047 whole entry, looked up): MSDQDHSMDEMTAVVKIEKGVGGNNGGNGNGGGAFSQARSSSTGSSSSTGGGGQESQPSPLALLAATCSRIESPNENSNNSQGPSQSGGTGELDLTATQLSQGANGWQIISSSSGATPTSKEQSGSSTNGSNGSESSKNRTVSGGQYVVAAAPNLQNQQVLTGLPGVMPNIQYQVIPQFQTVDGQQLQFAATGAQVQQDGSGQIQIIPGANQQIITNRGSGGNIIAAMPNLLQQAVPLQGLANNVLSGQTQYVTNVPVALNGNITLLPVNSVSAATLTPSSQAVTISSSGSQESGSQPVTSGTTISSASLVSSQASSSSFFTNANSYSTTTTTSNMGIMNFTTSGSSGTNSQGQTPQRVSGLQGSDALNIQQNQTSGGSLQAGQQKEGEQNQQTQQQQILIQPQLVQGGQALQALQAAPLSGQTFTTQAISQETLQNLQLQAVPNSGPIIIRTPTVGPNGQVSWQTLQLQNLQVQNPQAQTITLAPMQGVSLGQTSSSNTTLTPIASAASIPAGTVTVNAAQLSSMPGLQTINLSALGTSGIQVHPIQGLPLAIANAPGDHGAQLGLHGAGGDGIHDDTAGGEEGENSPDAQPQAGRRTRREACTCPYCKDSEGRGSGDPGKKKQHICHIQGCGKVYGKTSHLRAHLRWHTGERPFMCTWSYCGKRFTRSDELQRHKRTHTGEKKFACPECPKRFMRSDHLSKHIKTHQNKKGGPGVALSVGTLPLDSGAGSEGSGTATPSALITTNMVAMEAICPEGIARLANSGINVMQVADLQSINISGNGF
Chain of Signal transducer and activator of transcription 3 (Homo sapiens) (P40763 whole entry, looked up): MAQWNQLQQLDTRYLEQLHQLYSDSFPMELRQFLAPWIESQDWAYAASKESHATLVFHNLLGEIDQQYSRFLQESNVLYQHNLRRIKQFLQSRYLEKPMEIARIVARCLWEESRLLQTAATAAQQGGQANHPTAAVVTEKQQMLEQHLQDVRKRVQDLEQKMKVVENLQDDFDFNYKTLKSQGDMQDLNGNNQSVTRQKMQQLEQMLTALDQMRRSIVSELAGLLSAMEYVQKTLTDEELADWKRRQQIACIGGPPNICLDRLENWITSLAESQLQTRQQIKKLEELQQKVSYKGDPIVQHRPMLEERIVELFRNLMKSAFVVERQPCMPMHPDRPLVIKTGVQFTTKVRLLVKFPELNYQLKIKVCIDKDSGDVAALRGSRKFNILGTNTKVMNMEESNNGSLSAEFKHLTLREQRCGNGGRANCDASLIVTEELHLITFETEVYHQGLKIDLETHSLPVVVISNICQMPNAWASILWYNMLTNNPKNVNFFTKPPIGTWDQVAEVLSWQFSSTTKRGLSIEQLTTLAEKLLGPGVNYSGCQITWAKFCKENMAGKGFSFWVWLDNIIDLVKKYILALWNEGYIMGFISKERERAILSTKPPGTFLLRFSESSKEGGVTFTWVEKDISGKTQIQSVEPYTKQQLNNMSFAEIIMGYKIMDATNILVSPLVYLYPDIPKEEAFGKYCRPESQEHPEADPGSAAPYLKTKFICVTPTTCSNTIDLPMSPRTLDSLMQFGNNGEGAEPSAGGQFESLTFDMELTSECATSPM
Chain of Paired box protein Pax-6 (Homo sapiens) (P26367 whole entry, looked up): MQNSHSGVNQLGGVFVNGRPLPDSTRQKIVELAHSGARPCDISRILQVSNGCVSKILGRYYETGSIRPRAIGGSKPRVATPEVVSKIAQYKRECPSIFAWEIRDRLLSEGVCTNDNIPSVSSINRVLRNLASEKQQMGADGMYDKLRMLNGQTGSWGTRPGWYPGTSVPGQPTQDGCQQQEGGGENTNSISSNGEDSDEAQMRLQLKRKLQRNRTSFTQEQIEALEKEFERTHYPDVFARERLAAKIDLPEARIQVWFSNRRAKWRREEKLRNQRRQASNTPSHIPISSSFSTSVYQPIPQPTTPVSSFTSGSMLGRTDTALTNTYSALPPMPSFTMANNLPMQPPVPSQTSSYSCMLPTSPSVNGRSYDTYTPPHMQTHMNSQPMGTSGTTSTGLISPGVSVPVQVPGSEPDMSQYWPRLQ
Chain of Estrogen-related receptor gamma (Homo sapiens) (P62508 whole entry, looked up, the tested form may be a part): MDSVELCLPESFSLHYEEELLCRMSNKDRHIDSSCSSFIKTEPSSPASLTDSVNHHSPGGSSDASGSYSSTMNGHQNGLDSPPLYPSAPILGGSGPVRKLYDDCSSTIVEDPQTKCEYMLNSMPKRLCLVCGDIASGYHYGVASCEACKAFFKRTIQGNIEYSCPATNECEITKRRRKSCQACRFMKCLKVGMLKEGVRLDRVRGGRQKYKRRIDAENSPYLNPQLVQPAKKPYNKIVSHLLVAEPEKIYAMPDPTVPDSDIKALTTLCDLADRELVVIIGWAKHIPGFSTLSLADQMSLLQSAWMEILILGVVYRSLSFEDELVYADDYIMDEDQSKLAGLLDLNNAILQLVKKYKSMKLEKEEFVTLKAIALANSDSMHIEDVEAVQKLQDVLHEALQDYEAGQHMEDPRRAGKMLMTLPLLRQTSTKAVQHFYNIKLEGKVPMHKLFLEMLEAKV
Chain of X-box-binding protein 1 (Homo sapiens) (P17861 whole entry, looked up): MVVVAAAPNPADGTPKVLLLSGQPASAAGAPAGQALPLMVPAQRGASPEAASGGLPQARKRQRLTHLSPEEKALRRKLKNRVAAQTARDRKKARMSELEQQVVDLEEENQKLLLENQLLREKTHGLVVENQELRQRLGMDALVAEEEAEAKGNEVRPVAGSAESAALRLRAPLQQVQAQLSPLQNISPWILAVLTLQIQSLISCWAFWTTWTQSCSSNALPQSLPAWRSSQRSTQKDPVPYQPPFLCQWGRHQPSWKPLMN
Chain of Nuclear receptor subfamily 1 group I member 3 (Homo sapiens) (Q14994 whole entry, looked up, the tested form may be a part): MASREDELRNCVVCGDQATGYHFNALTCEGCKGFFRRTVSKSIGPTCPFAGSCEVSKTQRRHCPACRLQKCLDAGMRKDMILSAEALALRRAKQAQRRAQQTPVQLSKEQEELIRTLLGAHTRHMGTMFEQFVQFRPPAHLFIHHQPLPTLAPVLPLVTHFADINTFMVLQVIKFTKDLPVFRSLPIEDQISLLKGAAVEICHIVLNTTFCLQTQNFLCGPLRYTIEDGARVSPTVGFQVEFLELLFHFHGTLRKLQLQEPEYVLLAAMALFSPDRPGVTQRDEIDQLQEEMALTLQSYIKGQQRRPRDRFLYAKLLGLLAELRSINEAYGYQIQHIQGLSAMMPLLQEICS
Chain of Steroid hormone receptor ERR1 (Homo sapiens) (P11474 whole entry, looked up, the tested form may be a part): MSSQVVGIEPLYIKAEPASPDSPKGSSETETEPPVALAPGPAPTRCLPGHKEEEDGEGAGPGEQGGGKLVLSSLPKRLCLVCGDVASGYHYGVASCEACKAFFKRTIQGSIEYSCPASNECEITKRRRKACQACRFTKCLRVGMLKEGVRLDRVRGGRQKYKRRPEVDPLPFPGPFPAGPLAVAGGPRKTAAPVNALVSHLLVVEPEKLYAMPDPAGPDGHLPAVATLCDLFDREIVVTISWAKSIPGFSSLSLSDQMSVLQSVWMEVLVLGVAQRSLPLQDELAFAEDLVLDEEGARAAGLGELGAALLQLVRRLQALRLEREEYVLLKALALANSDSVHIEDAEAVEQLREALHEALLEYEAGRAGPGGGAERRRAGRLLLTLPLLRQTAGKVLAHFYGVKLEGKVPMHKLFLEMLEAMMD

As for `COc1ccc(OC)c(OC)c1`, the result in [1], in assay [2], in assay [3], in [4], in assay [5] and in [6] was inactive. The outcome in assay [7], in assay [8], in assay [9], in assay [10], in [11] and in assay [12] was inactive. Further, the compound was called inactive in assay [13], in assay [14], in assay [15] and in assay [16].

With `C/C=C(\C)C(=O)OCc1ccccc1`, the call in [1], in [2], in assay [3], in assay [4], in [5] and in [6] was inactive. The compound was called inactive in assay [7], in [8], in [9], in assay [10], in assay [11] and in assay [12]. Also, the compound was called inactive in assay [15], in [16] and in [17].

As for `CC1(C)OC[C@@H]2O[C@@]3(C(=O)O)OC(C)(C)O[C@H]3[C@@H]2O1`, the call in assay [1], in assay [2], in assay [3], in assay [4], in assay [5] and in assay [6] was inactive. In addition, the result in assay [7], in assay [8], in assay [9], in assay [10], in assay [12] and in assay [13] was inactive. For the same compound, the result in assay [15] and in assay [18] was inactive.

For the compound `CC(CN1c2ccccc2Sc2ccccc21)N(C)C` (configuration not stated), the AC50 is 44 µM (active) in assay [1]; 5.52 µM (active) in [2]; 33.4 µM (active) in assay [9]; 50.2 µM (active) in assay [10]; 24.2 µM (active) in assay [15]. Further, the compound was called inactive in assay [3], in assay [4], in [5], in [6], in [7] and in assay [8]. Besides, the outcome in assay [11] and in [18] was inactive.

`CCCCCCCCCCCCCC(=O)O`: the result in assay [1], in [2], in assay [3], in assay [4], in assay [5] and in [7] was inactive. The call in assay [8], in assay [9], in assay [10], in assay [12], in assay [15] and in assay [16] was inactive. The call in assay [17] was inactive. For the same compound, the AC50 in [6] was 54.9 µM (active).

On to `CC(C#N)(CCC(=O)O)N=NC(C)(C#N)CCC(=O)O` (configuration not stated), for which the outcome in assay [1], in [3], in assay [4], in assay [5], in assay [6] and in assay [7] was inactive. Moreover, the compound was classed as inactive in assay [8], in assay [9], in [10], in [11], in [12] and in assay [19]. Moreover, the call in assay [15] and in assay [17] was inactive. For the same compound, in [2], the AC50 is 26.2 µM (active).

These data come from PubChem BioAssay (EPA / NIEHS).
